# According to ChEMBL document CHEMBL4808148, “HDAC6 screening dataset using tau-based substrate in an enzymatic assay yields selective inhibitors and activators” (2021):
# Several values for one entry are separate records, joined by “and”; a condition that tells them apart may be missing. Equal entries are not always repeated. The campaign covered roughly 5,600 compounds. About 390 (7%) showed an effect of 50% or more. Only a selection was taken, and strong results are over-represented in it overall.
# Target: T1, Protein deacetylase HDAC6 (Homo sapiens) (UniProt Q9UBN7)
# T1 sequence (whole entry): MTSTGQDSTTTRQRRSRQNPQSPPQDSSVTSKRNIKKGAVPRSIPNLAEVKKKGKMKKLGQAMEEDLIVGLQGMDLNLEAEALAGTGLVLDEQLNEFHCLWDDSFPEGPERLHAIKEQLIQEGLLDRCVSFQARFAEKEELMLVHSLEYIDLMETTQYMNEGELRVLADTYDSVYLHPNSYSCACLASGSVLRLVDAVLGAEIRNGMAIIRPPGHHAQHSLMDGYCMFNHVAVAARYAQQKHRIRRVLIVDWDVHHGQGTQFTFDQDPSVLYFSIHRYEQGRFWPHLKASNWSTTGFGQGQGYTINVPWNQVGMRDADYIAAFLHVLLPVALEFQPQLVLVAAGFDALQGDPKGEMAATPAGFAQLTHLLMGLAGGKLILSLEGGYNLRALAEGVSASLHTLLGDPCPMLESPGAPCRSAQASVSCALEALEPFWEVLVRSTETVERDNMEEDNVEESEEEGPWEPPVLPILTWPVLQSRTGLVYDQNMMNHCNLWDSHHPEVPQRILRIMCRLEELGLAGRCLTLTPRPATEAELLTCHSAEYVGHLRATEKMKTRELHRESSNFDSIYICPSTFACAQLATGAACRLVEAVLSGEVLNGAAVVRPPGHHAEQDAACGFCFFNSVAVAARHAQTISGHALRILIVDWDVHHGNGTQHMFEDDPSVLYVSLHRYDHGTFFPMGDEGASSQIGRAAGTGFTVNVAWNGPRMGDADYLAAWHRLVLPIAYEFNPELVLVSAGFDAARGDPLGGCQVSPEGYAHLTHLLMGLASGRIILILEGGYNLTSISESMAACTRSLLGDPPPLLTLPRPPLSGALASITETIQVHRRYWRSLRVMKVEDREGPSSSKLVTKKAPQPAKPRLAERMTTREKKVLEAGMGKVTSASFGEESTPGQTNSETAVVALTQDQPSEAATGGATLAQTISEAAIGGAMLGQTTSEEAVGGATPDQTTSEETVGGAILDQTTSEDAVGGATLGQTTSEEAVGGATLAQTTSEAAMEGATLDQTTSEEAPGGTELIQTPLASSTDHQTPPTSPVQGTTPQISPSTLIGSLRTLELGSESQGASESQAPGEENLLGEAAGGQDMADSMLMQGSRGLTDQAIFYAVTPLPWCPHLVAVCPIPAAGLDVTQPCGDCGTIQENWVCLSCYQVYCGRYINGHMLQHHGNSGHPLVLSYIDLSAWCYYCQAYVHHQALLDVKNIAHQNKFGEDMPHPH
# Details: at 10 µM
row,SMILES,inhibition
1,c1ccc2sc(SNC3CCCCC3)nc2c1,80%
2,COc1ccc(S(=O)(=O)N2CCCN(S(=O)(=O)c3ccc(OC)c(OC)c3)CC2)cc1OC,5.48%
3,C[C@H](N)C(=O)NCC(=O)N[C@H]1CSSC[C@@H](C(=O)O)NC(=O)[C@H](CO)NC(=O)[C@H]([C@@H](C)O)NC(=O)[C@H](Cc2ccccc2)NC(=O)[C@H]([C@@H](C)O)NC(=O)[C@H](CCCCN)NC(=O)[C@H](Cc2c[nH]c3ccccc23)NC(=O)[C@H](Cc2ccccc2)NC(=O)[C@H](Cc2ccccc2)NC(=O)[C@H](CC(N)=O)NC(=O)[C@H](CCCCN)NC1=O,15.2%
4,CN(C)CC/C=C1\c2ccccc2Sc2ccc(Cl)cc21,91.2%
5,CCOC(=O)c1ccc(N(C)c2csc(-c3ccccc3)n2)cc1,30.7%
6,O=C(Nc1ccc(Br)cc1)c1cc(Br)cc(Br)c1O,100%
7,O=C(O)c1ccc(-c2ccc3cc(C45CC6CC(CC(C6)C4)C5)c(O)cc3c2)cc1,-6.28%
8,O=C(NC1(c2ccccc2)CC1)c1c(CN2CCC(N3CCCCC3)CC2)c(-c2cccc(C(F)(F)F)c2)nc2cc(Br)ccc12,35.2%
9,CO/N=C(\C(=O)N[C@@H]1C(=O)N2C(C(=O)O)=C(CSC(=O)c3ccco3)CS[C@H]12)c1csc(N)n1,22.4%
10,Cc1cc2c(F)c(Oc3ncnn4cc(OC[C@@H](C)OC(=O)[C@H](C)N)c(C)c34)ccc2[nH]1,48.1%
11,CN1CCC2=C(C1)C(c1ccccc1)c1ccccc12 (stereo not drawn),-8.99%
12,O=C1C2CC3CC1CC(O)(C3)C2,26.7%
13,COc1ccc(C2CNC(=O)NC2)cc1O[C@H]1C[C@@H]2CC[C@H]1C2,6.99%
14,O=C1C[C@@H](c2ccc(O)cc2)Oc2cc(O)cc(O)c21,73.8%
15,CNC(=O)COC(=O)NCCC1CCN(c2cccc(C)n2)CC1,23.1%
16,CN(C)/N=N/c1ccc(C(=O)O)cc1,26.9%
17,C[C@@H](C1=C(CCN(C)C)Cc2ccccc21)c1ccccn1,-1.4%
18,CCN(CC)CCOc1ccccc1C(=O)CCc1ccccc1,2.33%
19,COc1ccc(N(C(=O)Oc2c(C)cccc2C)c2ccnc(Nc3ccc(N4CCN(C)CC4)cc3)n2)c(OC)c1,102%
20,O=c1c2c[nH]c3ccccc3c-2nn1-c1ccc(Cl)cc1,97.1%
21,COc1cc(CN2CCN(c3ccc(F)cc3)CC2)cc(OC)c1OC,16.8%
22,O=C1N[C@H](C(=O)O)CS1,9.69%
23,COc1cc(OC)cc(-c2ccc3c(-c4ccc(F)cc4)n[nH]c3n2)c1,81.7%
24,c1ccc(CNc2ncnc3[nH]cnc23)cc1,3.46%
25,CC(=O)N[C@H](C=O)[C@@H](O)[C@H](O)[C@H](O)CO,19.4%
26,COc1cc(OC)c(/C=C2/C(=O)Nc3ccccc32)c(OC)c1,-6%

row,SMILES,inhibition
1,O=C(O)Cc1ccc(OCc2ccccc2)c(Cl)c1,-0.75%
2,CS(=O)(=O)c1ccc(Cn2c3c(c4cc(F)cc(F)c42)CCCC3CC(=O)O)cc1 (stereo not drawn),-7.09%
3,Cc1cc(C(=O)Nc2cccc(C(=O)Nc3cccc(C(F)(F)F)c3)c2)on1,16.4%
4,Cc1ccc(=O)n(-c2ccc(O)cc2)c1,1.55%
5,C/C(=N\NC(=N)N)c1cc(NC(=O)CCCCCCCCC(=O)Nc2cc(/C(C)=N/NC(=N)N)cc(/C(C)=N/NC(=N)N)c2)cc(/C(C)=N/NC(=N)N)c1,77.6%
6,COc1ccn2ncc(-c3nc4[nH]nc(NC(=O)c5ccc(F)cc5)c4cc3F)c2c1,1.3%
7,N=C(Nc1ccccc1)c1cccs1,37.1%
8,CC(CC(c1ccccc1)c1ccccc1)NC(C)(C)C (stereo not drawn),13.9%
9,CC(C(=O)O)c1ccc(-c2ccccc2)c(F)c1 (racemic),13.4%
10,CC1=CC(=C(c2ccc(N)cc2)c2ccc(N)cc2)C=CC1=N,57.5%
11,O=C(/C=C/c1ccc2ccccc2n1)c1ccncc1,91.9%
12,O=C(NCc1cccc(O)c1)Nc1nc(-c2ccncc2)cs1,3.24% and 13.9%
13,Cc1cc2sc(NC(=O)Cc3ccccc3)nc2cc1Cl,19.7%
14,COc1cc2c(cc1OC(C)C)[C@H](c1ccc(Cl)cc1)N(c1ccc(N(C)C[C@H]3CC[C@H](N4CCN(C)C(=O)C4)CC3)cc1)C(=O)C2,17.5%
15,O=C1CC(=O)c2c(Cl)c(Cl)c(Cl)c(Cl)c21,-2.09%
16,O=C1NC(O)CCN1[C@@H]1O[C@H](CO)[C@@H](O)[C@H]1O (stereo partly drawn),15.9%
17,CCCCCN(CCCOC)C(=O)[C@@H](CCC(=O)O)NC(=O)c1ccc(Cl)c(Cl)c1,9.58%
18,Cc1ccc(-c2csc(NC(=O)c3ccccc3)n2)c(C)c1,61.3%
19,O=C(c1ccc(OCCCc2c[nH]cn2)cc1)C1CC1,70.7%
20,Oc1cccc(Nc2ccc(Nc3cccc(O)c3)nn2)c1,79.8%
21,O=C(O)C1CCC(c2cc3cccnc3c(-c3cccc(F)c3)n2)CC1 (stereo not drawn),-5.88%
22,CCCCCCOc1nsnc1C1=CCCN(C)C1,21.1%
23,CN1CCC(c2c[nH]c3ccc(O)cc23)CC1,5.85%
24,Cc1ccc2c(c1)Cc1c(C(=O)NN3CCCCC3)nn(-c3ccc(Cl)cc3Cl)c1-2,1.48%
25,Nc1nc(F)nc2c1ncn2[C@@H]1O[C@H](COP(=O)(O)O)[C@@H](O)[C@@H]1O,-4.37%
26,CN(C)CCOc1ccc(/C(=C(/CCCl)c2ccccc2)c2ccccc2)cc1,33.5%

row,SMILES,inhibition
1,O=C(O)c1ccccc1NCCc1ccccc1,42.4%
2,Cn1ncnc1COc1nn2c(-c3c(F)cccc3F)nnc2cc1C1CCC1,3.27%
3,OC[C@H]1O[C@H](O[C@H]2O[C@H](CO)[C@@H](O)[C@H](O)[C@H]2O)[C@H](O)[C@@H](O)[C@@H]1O,-9.27%
4,CCCCN1[C@@H]2CC[C@H]1C[C@@H](OC(c1ccc(F)cc1)c1ccc(F)cc1)C2,7.33%
5,Nc1nonc1/C(=N/O)Nc1ccc(F)c(Cl)c1,6.27%
6,CN1c2c(oc(=O)n(-c3ccccn3)c2=O)-c2ccccc2S1(=O)=O,16.6%
7,COc1cc2c(Oc3ccc4[nH]c(C)cc4c3F)ccnc2cc1OCC1(N)CC1,54.9%
8,C[C@@H]1C(=O)O[C@H]2CC34[C@H]5C[C@@H](C(C)(C)C)C36[C@@H](OC(=O)[C@@H]6O)O[C@@]4(C(=O)O5)[C@]21O (stereo partly drawn),26.8%
9,NC1=NC(=O)N([C@H]2C[C@H](O)[C@@H](CO)O2)CN1,19.8%
10,NC(=O)NCCN1CCN(c2cccc(C(F)(F)F)c2)CC1,22%
11,CC(=O)O[C@@H]1CC[C@@]2(C)[C@@H](CC[C@]3(C)[C@@H]2C(=O)C=C2[C@@H]4[C@@H](C)[C@H](C)CC[C@]4(C)CC[C@]23C)[C@@]1(C)C(=O)O,-8.47%
12,N#CC[C@@H](C1CCCC1)n1cc(-c2ncnc3[nH]ccc23)cn1,-2.44%
13,O=C(O)CCc1ccc(NCc2cccc3c2CCCN3CCOc2ccccc2)cc1F,8.07%
14,O=c1[nH]c(CCl)nc2sc3c(c12)CCCC3,83.4%
15,COC1[C@@H](O)[C@@H](O)C(O)[C@H](O)[C@H]1O (stereo partly drawn),-3.32%
16,CN(C)c1cccc(Oc2cnc(Nc3cccc(O)c3)nc2)c1,30.8%
17,O=C(NCCN1CCC(n2c(=O)[nH]c3ccccc32)CC1)c1cc2cc(F)ccc2[nH]1,22.7%
18,c1ccc(OCc2ccc(CCCN3CCOCC3)cc2)cc1,45%
19,Nc1c(CC(=O)O)cccc1C(=O)c1ccc(Br)cc1,69.8%
20,CC(=O)Nc1ccc(Cc2ccc(NC(C)=O)cc2)cc1,37.1%
21,Nc1nc(=O)c2sc(=O)n([C@@H]3O[C@H](CO)[C@@H](O)[C@H]3O)c2[nH]1,7.72%
22,NC(=O)c1ncn([C@@H]2O[C@H](CO)[C@@H](O)[C@H]2O)n1,-7.83%
23,Nc1c(CC(=O)O)cccc1C(=O)c1ccccc1,0.48%
24,O=C(NCCN1CCN(c2ncccn2)CC1)C12CC3CC(CC(C3)C1)C2,-4.05%
25,C=CC(=O)N1CCC[C@@H](n2nc(-c3ccc(Oc4ccccc4)cc3)c3c(N)ncnc32)C1,73%
26,O=C1c2ccccc2-c2c(NCCc3ccccc3)c(=O)[nH]c3cccc1c23,14.4%

row,SMILES,inhibition
1,CC(C)(CO)CCCCCCC(C)(C)CO,17.3%
2,COC1/C=C/OC2(C)Oc3c(C)c(O)c4c(O)c(c(/C=N/N=C/N5CCCCC5)c(O)c4c3C2=O)NC(=O)/C(C)=C\C=C\C(C)C(O)C(C)C(O)C(C)C(OC(C)=O)C1C (stereo not drawn),5.78%
3,O=C(O)c1ccccc1S,17.6%
4,CCOCCOc1ccccc1C(N)=O,5.9%
5,CC1(O)C(O)C(CO)OC1n1ccc(N)nc1=O (stereo not drawn),50.8%
6,CCn1c(=O)n(C2=C(CO)CN(CC3CCCCCCC3)CC2)c2ccccc21,-8.59%
7,c1cc(-c2cnn3cc(-c4ccc(OCCN5CCCCC5)cc4)cnc23)ccn1,69.7%
8,O=C(COc1ccc(Cl)cc1)N[C@H]1CC[C@H](NC(=O)COc2ccc(Cl)cc2)CC1,-5.96%
9,CC1(C)CC[C@]2(NC(=O)C(C)(F)F)CC[C@]3(C)C(C(=O)C=C4[C@@]5(C)C=C(C#N)C(=O)C(C)(C)[C@@H]5CC[C@]43C)C2C1 (stereo partly drawn),19.7%
10,NC/C(=C/F)CCc1ccc(F)cc1,46.9%
11,O=C(O)CC1CC(c2ccccc2)=NO1 (stereo not drawn),32.1%
12,Cc1ccc(C(=O)Nc2ccc(CN3CCN(C)CC3)c(C(F)(F)F)c2)cc1C#Cc1cnc2[nH]ncc2c1,69%
13,CC(C)Oc1ccc(-c2cnc3c(-c4ccnc5ccccc45)cnn3c2)cc1,-2.96%
14,O=C(O[C@H]1[C@H](OC(=O)c2cccnc2)[C@@H](OC(=O)c2cccnc2)[C@H](OC(=O)c2cccnc2)[C@@H](OC(=O)c2cccnc2)[C@H]1OC(=O)c1cccnc1)c1cccnc1,-5.99%
15,CC1=C[C@H](O)CC(C)(C)[C@H]1/C=C/C(C)=C/C=C/C(C)=C/C=C/C=C(C)/C=C/C=C(C)/C=C/C1=C(C)C[C@@H](O)CC1(C)C,5.04%
16,CCn1c(O)nnc1-c1ccc(Cl)cc1,4.14%
17,O=C1CCC(c2ccccc2)(C2CCN(Cc3ccc(I)cc3)CC2)C(=O)N1 (stereo not drawn),-1.98%
18,CN1C[C@@H]2CN(c3ccc(-c4ccccc4)nn3)C[C@@H]2C1,10.2%
19,C[C@@]1(O)[C@H](O)[C@@H](CO)O[C@H]1n1cnc2c(NC3CCCC3)nc(Cl)nc21,-7.46%
20,O=C(CCCl)NCCc1ccccc1,11.9%
21,NC(=O)OCCCc1ccccc1,15.1%
22,C[C@H]1C[C@@H]2[C@H]([C@@H](O)C[C@@]3(C)[C@H]2CC[C@]3(O)C(=O)COC(=O)CCC(=O)O)[C@@]2(C)C=CC(=O)C=C12,27.4%
23,CC(C)c1cccc2c1OC(C(C)C)C(=S)N2CC(=O)O (stereo not drawn),33%
24,O=C(NCC1CCOCC1)c1cnc(Nc2ccc(Cl)cc2Cl)nc1C(F)(F)F,-5.57%
25,O=C(OCCN1CCOCC1)c1cccnc1Nc1cccc(C(F)(F)F)c1,62%
